The structures appear in SMILES notation. About 83,000 compounds went through this panel and 20% of them were active in at least one assay; those are over-represented in the sample as a whole.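 Interpretation: 100, growth as untreated; towards 0, rising growth inhibition; 0, no net growth; 0 to -100, cell death. Compounds scoring below 10 were considered active.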 Activity calls are given as the source filed them.

For the assay, the system named is NCI-H522 lung. The assay can be described thus: NCI-60 one-dose screen, 48 h (100 = growth as untreated, 0 = no growth, -100 = all killed). The settings on record: 10 µM. As to the method:
Growth inhibition of the NCI-H522 human Non-Small Cell Lung tumor cell line is measured as a screen for anti-cancer activity. Cells are grown in 96 well plates and exposed to the test compound for 48 hours. Compounds are tested at a single concentration, which is 10^-5 M for most compounds. The reported endpoint is percent growth (GI% or GIPRCNT), where numbers from 0 - 100% represent growth inhibition, and numbers from -100% - 0 represent cell death. For example, a value of 40 represents 60% growth inhibition. A value of 0 means no net growth occurred over the course of the experiment. A value of -40 indicates 40% of cells at the beginning of the experiment died by the end of the experiment. A value of -100 means all cells are dead at the end of the experiment.
NCI-60 Human Tumor Cell Lines Screen was performed using the standard one-dose NCI protocol, which is described in more detail at https://dtp.cancer.gov/discovery_development/nci-60/default.htm.
Compounds with GIPRCNT values below 10 were considered active. Activity score was based on GIPRCNT using the following formula: […]
Score is 0 for GIPRCNT values of 100 or above, 50 for GIPRCNT values of 0, and 100 for GIPRCNT values of -100.
As to `Cc1cc(=O)oc2cc(OCCCCOc3ccc(/C=C/C(=O)Nc4ccc(F)c(Cl)c4)cc3)ccc12`, the growth is 94.6% (inactive).

As to `O=c1oc2ccccc2cc1-c1csc(N=Nc2c(O)[nH]c3ccc(Br)cc23)n1`, the growth is 67.4% (inactive). Consider `O=C1Nc2ccc(F)cc2/C1=C/c1cccc(OCc2ccccn2)c1`, for which the growth is -14.1% (active). For the molecule `CC1(C)CC[C@]2(C(=O)Nc3ccccc3)CC[C@]3(C)C(=CC[C@@H]4[C@@]5(C)CC[C@H](N)C(C)(C)[C@@H]5CC[C@]43C)[C@H]2C1`, the growth is 82.9% (inactive).

On to `O=C(CSc1nnc(-c2c[nH]c3ccccc23)n1-c1ccccc1)Nc1ccc(C(=O)/C=C/c2cccc([N+](=O)[O-])c2)cc1`, for which the growth is 82.1% (inactive).

On to `O=C(Nc1nc2ccccc2s1)c1ccc(Br)cc1`, for which the growth was 75.3% (inactive). Under `COC[C@@H](CC(C)C)N=C1NC(=O)/C(=C/c2ccc3ncoc3c2)N1` stands -16.2% (active). In the case of `O=C(c1ccc(Cl)cc1)C1[C@H](c2ccccc2Br)[C@@H](c2ccccc2)NC12C(=O)Nc1ccc(Br)cc12` (stereo not given in full) it was -24.4% (active). In the case of `Nc1nc2c(F)c(F)c(F)c(F)c2s1` it was 89.5% (inactive); in that of `Cc1cccc2cc(-c3cc(-c4ccccc4)nc(=S)[nH]3)c(Cl)nc12`, 64.2% (inactive); in that of `O=C(CSc1nnc(-c2c[nH]c3ccccc23)n1-c1ccccc1)Nc1ccc(C(=O)/C=C/c2ccccc2Cl)cc1`, 83.1% (inactive). As for `CC(C)(C)c1ccc(NCc2cn(-c3ccc(C(=O)O)cc3)nc2-c2ccc(C#N)cc2)cc1`, the growth was 57.1% (inactive).

For `Cc1ccc2nc3c(nc2c1)c1cc(I)ccc1n3CCN(C)C`, the growth is 31.4% (inactive). Take `CC(C)NC(=O)c1cc(-c2ccc(NC(=O)Nc3ccc(N4CCN(C)CC4)c(C(F)(F)F)c3)cc2)nc2cccnc12`: the growth is -90.8% (active). As to `COc1ccc(OC)c(/C=N/NC(=O)c2ccc3nc(-c4ccc(Cl)cc4)[nH]c3c2)c1`, the growth was 59.1% (inactive). For the molecule `O=C(CNc1nc(-c2ccccc2)cs1)Nc1ccccc1`, the growth is -81.6% (active). Turning to `COc1ccc(NC(=O)Cn2c(/C=C/c3ccc(N(C)C)cc3)nc3ccccc3c2=O)cc1`, the growth was 44.1% (inactive). Under `C/C(=N\NC(N)=S)c1ccc(Nc2nc(SC(C)C)nc(-c3ccccc3)c2C#N)cc1` stands 78% (inactive). Turning to `S=c1nc(-c2ccccc2)cc(-c2cc3ccccc3nc2Cl)[nH]1`, the growth is 57.8% (inactive). For the molecule `Cc1ccc(C(C)C)cc1NC(=O)c1ccccc1N(C)C`, the growth is 78.3% (inactive). `CC(=O)c1cc(C(=O)N2c3ccccc3Sc3ccccc32)n2ccc(C)cc12`: the growth was 49.6% (inactive).

As for `COc1ccc2c3nc4cc(C)c(C)cc4nc3n(CCN(C)C)c2c1`, the growth was -22.4% (active).

As for `Cc1ccn2c(C(=O)c3ccccc3)cc(-c3cc(-c4ccc(N(C)C)cc4)c(C#N)c(N)n3)c2c1`, the growth was 79.4% (inactive). Under `COc1csc(/C=N/NC(=O)c2[nH]c3ccc(Br)cc3c2-c2ccccc2)c1` stands -48.5% (active); under `[2H]C([2H])([2H])Oc1ccc2ncc(C#Cc3cncc(C(=O)Nc4ccc(CN5CCN(C)CC5)c(C(F)(F)F)c4)c3)n2n1`, -40.4% (active).

In the case of `CCCCSc1nc(Nc2ccc(/C(C)=N/NC(N)=S)cc2)c(C#N)c(-c2ccc(F)cc2)n1`, the growth was 43.9% (inactive). `O=C(CSc1ccc(-c2ccc(Cl)cc2)nn1)Nc1ccc(Cl)c(C(F)(F)F)c1`: the growth is 55.1% (inactive). In the case of `CCCCCCCCCCCCCCCCCCCC(=O)NCCc1c[nH]c2ccc(O)cc12`, the growth was -13.2% (active). Regarding `COc1ccccc1[C@H]1C(C(=O)c2ccc(O)cc2)C2(N[C@@H]1c1ccccc1)C(=O)Nc1ccc(Br)cc12` (stereo not given in full), the growth was -7.87% (active).

Regarding `Nc1nc(-c2ccccc2)cs1`, the growth was -4.11% (active).

Consider `C=CC(=O)Nc1nc(-c2cccc(NS(=O)(=O)c3cccc4c(N(C)C)cccc34)c2)cs1`, for which the growth is -76.9% (active).

As for `COc1ccc(-c2cc(C(=O)N=Nc3c(O)[nH]c4ccc(Br)cc34)c3ccccc3n2)cc1`, the growth is 57.7% (inactive). For the molecule `O=C(NO)c1ccc(CN2CCN(c3nc(-c4ccccc4)c4ccccc4n3)CC2)cc1`, the growth is -21.2% (active).

Take `CN(C)c1cccc2c(S(=O)(=O)Nc3cccc(-c4csc(NC(=O)CCCCCN5CCN(c6cc7c(cc6F)C(=O)N(C6CCC(=O)NC6=O)C7=O)CC5)n4)c3)cccc12` (stereo not given): the growth is 85.6% (inactive). Consider `Cc1ccc(S(=O)(=O)c2nc(-c3ccccc3)oc2S(=O)(=O)CC(=O)N2CCCC2)cc1`, for which the growth was -96.3% (active).

For `COc1ccc(C(=O)Nc2ccc(-c3ccc4c(c3)NC(=O)/C4=C\c3ccc[nH]3)cc2)cc1`, the growth was 64.2% (inactive).

Regarding `O=C(NO)c1ccc(CNC(=O)[C@H]2Cc3c([nH]c4ccccc34)[C@H](c3ccc(Cl)cc3)N2)cc1`, the growth is -35.2% (active). On to `CN1CCCN(Cc2ccc(C(=O)Nc3cccc(Nc4ccc5cc(O)ccc5n4)c3)cc2C(F)(F)F)CC1`, for which the growth was 80.3% (inactive). On to `O=C1N/C(=N\c2nccs2)S/C1=C\c1cccs1`, for which the growth was 21.2% (inactive). Turning to `O=S(=O)(c1ccc(Cl)cc1)c1nc(-c2ccccc2)oc1S(=O)(=O)c1ccc(Cl)cc1`, the growth was 88.1% (inactive).

The values are drawn from PubChem BioAssay (NCI).
